Reference: ChEMBL document CHEMBL2218924, “A broad activity screen in support of a chemogenomic map for kinase signalling research and drug discovery” (Biochem J, 2013)

target: CDK9/cyclin T1 (Homo sapiens) (UniProt O60563+P50750); conditions: at 10 µM

| Structure (SMILES) | residual activity [%] |
| --- | --- |
| N#C/C(=C1/Nc2ccccc2S1)c1ccnc(NCCc2cccnc2)n1 | 3 |
| COc1cc2c(cc1OC)-c1n[nH]c(Nc3cccc(F)c3)c1C2 | 50 |
| Cc1cc(C)c(/C=C2\C(=O)Nc3ccccc32)[nH]1 | 78 |
| CN(C)S(=O)(=O)c1ccc2c(c1)/C(=C/c1cc3c([nH]1)CCCC3)C(=O)N2 | 93 |
| CCN(CC)CCNC(=O)c1c(C)[nH]c(/C=C2\C(=O)Nc3ccc(Cl)cc32)c1C | 13 |
| Nc1ncnc2c1c(-c1ccc(Oc3ccccc3)cc1)cn2C1CCCC1 | 96 |
| CC(C)c1nn(-c2c(Cl)cccc2Cl)c2nc(Cc3ccc(OCCO)cc3)[nH]c(=O)c12 | 0 |
| O=c1cc(N2CCNCC2)oc2c(-c3ccccc3)cccc12 | 42 |
| O=C1C(Cl)=C(N2C(=O)CCC2=O)C(=O)c2ccccc21 | 87 |
| O=C1Nc2ccc(Cl)cc2/C1=C/c1cc(Cl)c(O)c(Cl)c1 | 69 |
| O=C1Cc2c([nH]c3ccc([N+](=O)[O-])cc23)-c2ccccc2N1 | 2 |

target: T1, Serine/threonine-protein kinase Chk1 (Homo sapiens) (UniProt O14757); conditions: at 1 µM
T1 sequence (whole entry): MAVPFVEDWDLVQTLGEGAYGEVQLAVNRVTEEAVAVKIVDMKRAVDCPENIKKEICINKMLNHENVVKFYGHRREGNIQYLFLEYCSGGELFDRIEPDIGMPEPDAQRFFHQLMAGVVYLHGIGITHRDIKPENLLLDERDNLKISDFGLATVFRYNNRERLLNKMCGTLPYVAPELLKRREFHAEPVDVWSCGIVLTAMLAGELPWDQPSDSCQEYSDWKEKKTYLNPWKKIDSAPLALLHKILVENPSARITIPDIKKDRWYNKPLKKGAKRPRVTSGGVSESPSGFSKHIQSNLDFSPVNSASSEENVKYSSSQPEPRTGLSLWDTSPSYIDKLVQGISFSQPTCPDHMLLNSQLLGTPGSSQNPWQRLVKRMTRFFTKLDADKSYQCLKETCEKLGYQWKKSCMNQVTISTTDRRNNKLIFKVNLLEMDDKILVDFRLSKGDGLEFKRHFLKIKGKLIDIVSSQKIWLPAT

| Structure (SMILES) | residual activity [%] |
| --- | --- |
| CCCC(=O)Oc1ccc2[nH]c(C(=O)c3cc4ccccc4[nH]3)cc2c1 | 79 |
| Cn1sc(=O)n(Cc2ccccc2)c1=O | 88 |
| O=C1NC(=O)C(c2cn(CCCn3ccnc3)c3ccccc23)=C1Nc1ccccc1 | 75 |
| Nc1n[nH]c2nc3ccccc3nc12 | 90 |
| COc1cc2nccc(Oc3ccc(NC(=S)NC(=O)c4ccccc4C)cc3)c2cc1OC | 83 |
| NCCNc1ncc(C(N)=O)c(Nc2cccc(C(F)(F)F)c2)n1 | 66 |
| CC(C)(C)n1nc(Cc2cccc3ccccc23)c2c(N)ncnc21 | 86 |
| O=S(=O)(NCCNC/C=C/c1ccc(Br)cc1)c1cccc2cnccc12 | 81 |
| Nc1ncnc2c1cnn2-c1ccccc1 | 91 |
| O=c1cc(N2CCOCC2)oc2c1ccc1ccccc12 | 90 |
| O=C(O)/C=C/c1cc(Br)c(Br)c(Br)c1Br | 107 |
| O=C1NC(=O)c2c1c1c3ccccc3[nH]c1n1cncc21 | 18 |
| O=C(Nc1nc2ccccc2n1CCN1CCOCC1)c1cccc([N+](=O)[O-])c1 | 85 |
| COc1ccc2c(c1)c(C1=C(c3c[nH]c4ccccc34)C(=O)NC1=O)cn2CCCN(C)C | 67 |
| O=C(c1ccccc1)c1ccc(N2CCOCC2)cc1O | 86 |
| Nc1nc(Nc2ccc(S(N)(=O)=O)cc2)nn1C(=O)c1c(F)cccc1F | 82 |
| NC(=O)Nc1sc(-c2ccc(F)cc2)cc1C(N)=O | 37 |
| O=C(c1cc2cc(O)ccc2[nH]1)c1cc2cc(O)ccc2[nH]1 | 76 |
| CCCCc1c(-c2ccc(O)cc2)[nH]c2nccnc12 | 91 |
| N#C/C(=C1/Nc2ccccc2S1)c1ccnc(NCCc2cccnc2)n1 | 97 |
| COc1cc2c(cc1OC)-c1n[nH]c(Nc3cccc(F)c3)c1C2 | 72 |
| Cc1cc(C)c(/C=C2\C(=O)Nc3ccccc32)[nH]1 | 72 |
| CN(C)S(=O)(=O)c1ccc2c(c1)/C(=C/c1cc3c([nH]1)CCCC3)C(=O)N2 | 77 |
| CCN(CC)CCNC(=O)c1c(C)[nH]c(/C=C2\C(=O)Nc3ccc(Cl)cc32)c1C | 24 |
| Nc1ncnc2c1c(-c1ccc(Oc3ccccc3)cc1)cn2C1CCCC1 | 83 |
| CC(C)c1nn(-c2c(Cl)cccc2Cl)c2nc(Cc3ccc(OCCO)cc3)[nH]c(=O)c12 | 93 |
| O=c1cc(N2CCNCC2)oc2c(-c3ccccc3)cccc12 | 83 |
| O=C1C(Cl)=C(N2C(=O)CCC2=O)C(=O)c2ccccc21 | 94 |
| O=C1Nc2ccc(Cl)cc2/C1=C/c1cc(Cl)c(O)c(Cl)c1 | 75 |
| O=C1Cc2c([nH]c3ccc([N+](=O)[O-])cc23)-c2ccccc2N1 | 39 |

target: T1, Serine/threonine-protein kinase Chk1 (Homo sapiens); conditions: at 10 µM

| Structure (SMILES) | residual activity [%] |
| --- | --- |
| CCCC(=O)Oc1ccc2[nH]c(C(=O)c3cc4ccccc4[nH]3)cc2c1 | 89 |
| Cn1sc(=O)n(Cc2ccccc2)c1=O | 90 |
| O=C1NC(=O)C(c2cn(CCCn3ccnc3)c3ccccc23)=C1Nc1ccccc1 | 37 |
| Nc1n[nH]c2nc3ccccc3nc12 | 79 |
| NCCNc1ncc(C(N)=O)c(Nc2cccc(C(F)(F)F)c2)n1 | 27 |
| CC(C)(C)n1nc(Cc2cccc3ccccc23)c2c(N)ncnc21 | 102 |
| O=S(=O)(NCCNC/C=C/c1ccc(Br)cc1)c1cccc2cnccc12 | 44 |
| Nc1ncnc2c1cnn2-c1ccccc1 | 83 |
| O=c1cc(N2CCOCC2)oc2c1ccc1ccccc12 | 93 |
| O=C(O)/C=C/c1cc(Br)c(Br)c(Br)c1Br | 97 |
| O=C1NC(=O)c2c1c1c3ccccc3[nH]c1n1cncc21 | 14 |
| COc1ccc2c(c1)c(C1=C(c3c[nH]c4ccccc34)C(=O)NC1=O)cn2CCCN(C)C | 41 |
| O=C(c1ccccc1)c1ccc(N2CCOCC2)cc1O | 90 |
| Nc1nc(Nc2ccc(S(N)(=O)=O)cc2)nn1C(=O)c1c(F)cccc1F | 31 |
| NC(=O)Nc1sc(-c2ccc(F)cc2)cc1C(N)=O | 7 |
| O=C(c1cc2cc(O)ccc2[nH]1)c1cc2cc(O)ccc2[nH]1 | 47 |
| CCCCc1c(-c2ccc(O)cc2)[nH]c2nccnc12 | 100 |
| N#C/C(=C1/Nc2ccccc2S1)c1ccnc(NCCc2cccnc2)n1 | 84 |
| COc1cc2c(cc1OC)-c1n[nH]c(Nc3cccc(F)c3)c1C2 | 75 |
| Cc1cc(C)c(/C=C2\C(=O)Nc3ccccc32)[nH]1 | 38 |
| CN(C)S(=O)(=O)c1ccc2c(c1)/C(=C/c1cc3c([nH]1)CCCC3)C(=O)N2 | 73 |
| CCN(CC)CCNC(=O)c1c(C)[nH]c(/C=C2\C(=O)Nc3ccc(Cl)cc32)c1C | 3 |
| Nc1ncnc2c1c(-c1ccc(Oc3ccccc3)cc1)cn2C1CCCC1 | 113 |
| CC(C)c1nn(-c2c(Cl)cccc2Cl)c2nc(Cc3ccc(OCCO)cc3)[nH]c(=O)c12 | 95 |
| O=c1cc(N2CCNCC2)oc2c(-c3ccccc3)cccc12 | 85 |
| O=C1C(Cl)=C(N2C(=O)CCC2=O)C(=O)c2ccccc21 | 87 |
| O=C1Nc2ccc(Cl)cc2/C1=C/c1cc(Cl)c(O)c(Cl)c1 | 64 |
